OvCa metastasis = inhibitors of ovarian cancer cell adhesion and invasion in omental model | SKOV3ip1-GFP adhesion/invasion on 3D omental model, fluorescence | Potency, µM (top dose mostly 45.8 µM), usual class: inhibitors | 0.1% of 46,000 active; note: nearly all actives have a fitted effect of over 65% in size
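Primary human omental fibroblast/mesothelial 3D culture pre-formed 48 h. SKOV3ip1-GFP cells added with compounds (0.36-46 umol/L), incubated 2 h RT/16 h 37 C, fixed; GFP cells quantified at 488/509 nm.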
p53null 39C kill = p53 null cell cytotoxicity, nonpermissive temperature; H1299 p53-null (neo) cells, 39C, ATPlite viability, 24 h; Potency, µM (series often up to 46.1 µM), most hits filed as cytotoxic; 0.97% of 55,000 active; note: nearly all actives have a fitted effect of over 50% in size
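ATP-luminescence viability readout (ATPlite, 20 min RT) after 24 hr compound treatment at 39C of H1299-neo or H1299-p53A138V cells; titration up to 46 uM; normalized to DMSO and 100 uM tamoxifen; Hill-fit AC50.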
S16 viability = S16 Schwann cell cytotoxicity; S16 Pmp22-F2sN Schwann cells viability, CellTiter-Glo, 24 h; Potency, µM (top dose mostly 57.5 µM), actives largely listed as cytotoxic; 0.48% of 43,000 active; note: nearly all actives have a fitted effect of over 65% in size
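Rat S16 Schwann reporter line, 24 h treatment with library compounds delivered at 23 nL per well. Cell viability by CellTiter-Glo luminescence.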
PMP22 txn prim = modulators of PMP22 gene transcription in S16 Schwann cells. 2% of 43,000 active. AID 1508649. Potency, µM (highest dose often 57.5 µM), hits mostly inhibitors. S16 Pmp22-F2sN Schwann cells (luciferase reporters placed in the Pmp22 gene), FLuc/NLuc coincidence luminescence, 24 h; active = clear falling dose curves in both reporters; inconclusive = both reporters move, but less clearly or upward; inactive = either reporter flat; the % is the NLuc reporter signal
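Reporter cells (S16 Pmp22-F2sN, 500–1,000 per well) exposed to compounds for 24 h, 37C, 5% CO2; lysis with FLuc read after 10 min, then Stop&Glo and NLuc read after 10 min.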
p53null 32C kill = kills p53 null cells at the permissive temperature. H1299-neo p53 null cells, ATP luminescence, 24 h, 32C. Potency, µM (titrated, usually from 46.1 µM), actives largely listed as cytotoxic. 0.62% of 55,000 active; note: nearly all actives have a fitted effect of over 55% in size
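H1299-neo (p53-null) cells, 600/well, were pre-incubated overnight at 37C, then exposed to compounds at up to 46 uM for 24 hr at 32C. Viability was measured as ATP content by luminescence, and AC50 values came from Hill fits.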
mTORC1 inh = mTORC1 pathway inhibition measured by phospho-rpS6; AID 493208; Tsc2-/- p53-/- MEF, phospho-rpS6 immunofluorescence/PI, 24 h; 0.78% of 44,000 active; Potency, µM (doses to about 38.3 µM), usual class: inhibitors; note: nearly all actives have a fitted effect of over 50% in size
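Tsc2-/-, p53-/- mouse embryonic fibroblasts (empty-vector line) exposed to compound 24 hrs at 37 C, fixed, immunostained for phospho-rpS6 and counterstained with propidium iodide. Acumen laser scanning gives % positive cells from Alexa 488/PI ratio, thresholded using 7.5 nM rapamycin; PI count gives viability.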
Hits are given with their value; i = inactive; ? = inconclusive; nt = no result given. Shown are actives, neighbours in structure and some others; about 3% of the full set was active somewhere. Unless noted, calls come from the whole dose curve; as a rule, active = well fitted curve in the direction sought with a large enough effect; inconclusive = small, poorly fitted or top-dose-only effect, or another doubt; inactive = no such curve, though single readings can be large; an effect the other way counts as inactive or inconclusive.

SMILES	OvCa metastasis	p53null 39C kill	S16 viability	PMP22 txn prim	p53null 32C kill	mTORC1 inh
Oc1ccc([C@@H]2Oc3ccc(O)cc3[C@@H]3CCC[C@@H]32)cc1	i	nt	nt	nt	nt	nt
CC(C)C[C@H](NC(=O)c1cc2ccccc2s1)C(=O)N1CCN(C(=O)[C@H](CO)NS(=O)(=O)c2ccc(Cl)cc2Cl)CC1	i	nt	nt	nt	nt	nt
Cc1cc(N2CCCCC2)nc2ccc(NC(=O)c3ccc(F)cc3)cc12	i	nt	i	i	nt	i
CC(C)Cc1ccc(S(=O)(=O)N2CCC(c3ccncc3)CC2)cc1	?	?	?	?	?	18.5µM
O=C(CN1C(=O)C2(OCCO2)c2ccccc21)c1ccc(Cl)cc1	nt	i	nt	nt	i	nt
O=C(NCC1CCN(Cc2cccc(Cl)c2)CC1)Nc1ccc(F)c(Cl)c1	20µM	?	?	i	i	18µM
CCNc1nc2c(c(=O)n(C)c(=O)n2C)n1Cc1ccc(F)cc1	i	i	?	?	i	?
COc1ccc(CC2=NN3C([C@@H](CCc4ccccc4)[C@@H](C)O)=NC(C)C3C(=O)N2)cc1OC (stereo partly specified)	i	nt	nt	nt	nt	nt
CCn1cc(-c2ccnc3[nH]c(-c4cccc(CN(C)C)c4)cc23)c(-c2ccc(NC(=O)N(C)C)cc2)n1	i	nt	nt	nt	nt	nt
Cn1nnnc1SCCNCc1ccc(OCc2ccccc2Cl)cc1	i	i	i	i	?	i
NC1=N[C@@]2(c3cc(NC(=O)c4ccc(F)cn4)ccc3F)COC[C@@H]2CS1	i	nt	nt	nt	nt	nt
CCCCN(C)CC(O)Cn1cc(/C=C/C(=O)c2ccc(Br)cc2)c2ccccc21 (stereo unspecified)	?	13µM	?	?	?	?
CCc1ccccc1NC(=O)CSc1ncc(S(=O)(=O)c2ccccc2)c(N)n1	i	i	i	i	i	i
CCOC(=O)Cc1c(C)nc2c(-c3ccc(OC)c(OC)c3)c(C)nn2c1C	i	?	?	14µM	i	i
Cc1cc(OCCn2c(C3CC(=O)N(Cc4ccc(F)cc4)C3)nc3ccccc32)ccc1Cl (stereo unspecified)	?	i	i	?	i	i
O=C(Nc1cc2cc[nH]c2cn1)c1ccccc1	i	nt	nt	nt	nt	nt
COc1ccc(C2CC(=O)c3cc(-c4nc(-c5ccc(Cl)cc5)cs4)c(=O)[nH]c3C2)cc1 (stereo unspecified)	i	i	i	?	i	i
COc1ccc(C(=O)NCC(c2cccnc2)N2CCN(c3ccc(F)cc3)CC2)cc1OC (stereo unspecified)	nt	i	nt	nt	i	nt
COc1cccc(NC(CNS(=O)(=O)c2ccc(Cl)cc2)c2ccccc2)c1 (stereo unspecified)	i	?	?	?	i	?
CCOc1ccc(NC(=O)c2ccccc2O)cc1	nt	7.9µM	nt	nt	7.1µM	nt
CCCCCCCCCCCCCC(=O)N[C@H](CO)[C@H](O)c1ccc([N+](=O)[O-])cc1	i	nt	nt	nt	nt	nt
Cc1c[nH]c(C=C2C(=O)Nc3ccccc32)c1CCC(=O)O	i	nt	nt	nt	nt	nt
CCCCc1ccc(C(=O)Nc2ccc3nc(N4CCN(CC)CC4)cc(C)c3c2)cc1	i	i	?	?	i	2.1µM
COc1ccc(-n2c(/C=C/c3ccccc3F)nc3cc(OC)c(OC)cc3c2=O)cc1Cl	i	i	10µM	i	i	i
COc1ccc(OC)c(NC(=O)Nc2cccc(OCc3cc(=O)n4cc(C)ccc4n3)c2)c1	i	?	i	i	10µM	i
SMILES	OvCa metastasis	p53null 39C kill	S16 viability	PMP22 txn prim	p53null 32C kill	mTORC1 inh
Cc1cc(C)cc(NC(=O)c2cnn(-c3ccc(C)c(C)c3)c2C2CCNCC2)c1	i	i	?	?	i	7.36µM
Cc1[nH]c2ccccc2c1CCNCc1ccc(C=CC(=O)NO)cc1	i	nt	nt	nt	nt	nt
Nc1nccc(Oc2ccc(NC(=O)c3c[nH]cc(-c4ccc(F)cc4)c3=O)cc2F)c1Cl	i	nt	nt	nt	nt	nt
O=C(CCS(=O)(=O)c1nc(-c2cccs2)cc(C(F)(F)F)n1)Nc1cccc(O)c1	?	i	?	?	i	13µM
Oc1ccc(NCc2ccc(OCc3ccccc3Cl)cc2)cc1	i	?	?	?	?	16µM
O=C1NC(=O)C(=Cc2ccc3nccc(-c4ccncc4)c3c2)S1	i	nt	nt	nt	nt	nt
Cc1ccccc1CCNC(=O)c1ccc2c(c1)nc1n2CCCCC1	i	1.26µM	i	i	2µM	i
COc1ccc(F)cc1S(=O)(=O)NCC(c1ccco1)S(=O)(=O)c1cccs1 (stereo unspecified)	i	i	13µM	9.5µM	i	i
C[C@](Cc1c[nH]c2ccccc12)(NC(=O)OC1C2CC3CC(C2)CC1C3)C(=O)NC[C@H](NC(=O)CCC(=O)O)c1ccccc1 (stereo partly specified)	i	nt	nt	nt	nt	nt
CCc1cccc(NC(=O)Cn2c(=O)n(CC(=O)NCCc3ccccc3)c(=O)c3ccccc32)c1	i	13µM	i	?	13µM	i
CCOC(=O)c1cccc(NC(=O)c2cc3ccccn3n2)c1	i	10µM	nt	nt	13µM	i
Cc1ccc(C(=O)CC2(O)C(=O)N(Cc3ccccc3)c3ccc(Br)cc32)cc1 (stereo unspecified)	?	?	i	?	i	10µM
CCOc1ccccc1N1CC(c2nc3ccccc3n2CCCCOc2cc(C)ccc2C)CC1=O (stereo unspecified)	i	12.6µM	i	i	?	i
CCN1CCN(c2cc(C)c3cc(NC(=O)c4cc(OC)cc(OC)c4)ccc3n2)CC1	?	?	?	?	?	13µM
CCOc1ccccc1NC(=O)c1c(NCc2ccc(C)o2)sc2c1CCC(C)C2 (stereo unspecified)	?	i	i	i	i	i
CCCCCN(CCC12CC3CC(CC(C3)C1)C2)C(=O)NCCCc1ccncc1	i	nt	nt	nt	nt	nt
C[C@H](NC(=O)[C@@H](O)c1cc(F)cc(F)c1)C(=O)N[C@@H]1C(=O)N(C)c2ccccc2-c2ccccc21	i	nt	nt	nt	nt	nt
COc1ccc(S(=O)(=O)N(C(=O)c2ccncc2)c2ccc3oc(C)c(C(C)=O)c3c2)cc1	?	?	?	12.6µM	i	18.5µM
CC(C)[C@H](C(=O)Nc1ccc(C(=O)NO)cc1)c1ccccc1	i	nt	nt	nt	nt	nt
COc1ccc(NC(=O)Cn2c(=O)c3cccn3c3ccccc32)cc1	i	i	i	i	i	i
CCOc1ccc(NC(=O)CN(C)S(=O)(=O)c2ccc3[nH]c4c(c3c2)CCCC4)cc1	i	i	?	17µM	i	i
COc1ccc(-n2c(/C=C/c3cc(OC)c(OC)cc3OC)nc3cc4ccccc4cc3c2=O)cc1Cl	i	i	i	i	i	?
CCc1nn(CC(=O)Nc2ccc(NC(C)=O)cc2)c(=O)c2cc3sccc3n12	i	i	i	i	i	i
CCOC(=O)C1CCN(S(=O)(=O)c2cc(Br)cc3c2N(C(=O)CC)CC3)CC1	i	i	i	i	i	i
